Shown are actives, neighbours in structure and some others; about 3.7% of the full set was active somewhere.
BoNT-A LC inh2 = BoNT/A light chain protease inhibitors, primary screen, biochemical, flow cytometry, MLPCN library; inhibition, % at 10 µM; multiplex microsphere protease substrate cleavage; 360,000 tested, 0.17% active; Botulinum neurotoxin type A light chain protease (Clostridium botulinum A str. ATCC 3502); in the data active = inhibition above about 30%; inconclusive = no clear call, values can overlap the other calls; note: plate controls were buffer without enzyme for full effect and enzyme alone for no effect
BJeLR lethal = MLPCN primary cell-based screen for lethality selective to Ras in HRASV12 cells; BJeLR (HRASV12) viability, CellTiter-Glo ATP luminescence, 48 h; inhibition, % (test concentration not listed); 300,000 tested, 0.17% active; AID 1554, 2009; in the data active = inhibition above about 50%; inconclusive = no clear call, values can overlap the other calls
Anthrax LF prot = Bacillus anthracis LF protease inhibitors, primary screen, biochemical, multiplex microsphere, MLPCN library; multiplex microsphere protease cleavage assay; inhibition, % at 10 µM; Lethal factor (Bacillus anthracis), P15917; 360,000 tested, 0.12% active; AID 588501, 2011; in the data active = inhibition above about 30%; inconclusive = no clear call, values can overlap the other calls; note: plate controls were buffer without enzyme for full effect and enzyme alone for no effect
Target sequence (P15917 whole entry, looked up): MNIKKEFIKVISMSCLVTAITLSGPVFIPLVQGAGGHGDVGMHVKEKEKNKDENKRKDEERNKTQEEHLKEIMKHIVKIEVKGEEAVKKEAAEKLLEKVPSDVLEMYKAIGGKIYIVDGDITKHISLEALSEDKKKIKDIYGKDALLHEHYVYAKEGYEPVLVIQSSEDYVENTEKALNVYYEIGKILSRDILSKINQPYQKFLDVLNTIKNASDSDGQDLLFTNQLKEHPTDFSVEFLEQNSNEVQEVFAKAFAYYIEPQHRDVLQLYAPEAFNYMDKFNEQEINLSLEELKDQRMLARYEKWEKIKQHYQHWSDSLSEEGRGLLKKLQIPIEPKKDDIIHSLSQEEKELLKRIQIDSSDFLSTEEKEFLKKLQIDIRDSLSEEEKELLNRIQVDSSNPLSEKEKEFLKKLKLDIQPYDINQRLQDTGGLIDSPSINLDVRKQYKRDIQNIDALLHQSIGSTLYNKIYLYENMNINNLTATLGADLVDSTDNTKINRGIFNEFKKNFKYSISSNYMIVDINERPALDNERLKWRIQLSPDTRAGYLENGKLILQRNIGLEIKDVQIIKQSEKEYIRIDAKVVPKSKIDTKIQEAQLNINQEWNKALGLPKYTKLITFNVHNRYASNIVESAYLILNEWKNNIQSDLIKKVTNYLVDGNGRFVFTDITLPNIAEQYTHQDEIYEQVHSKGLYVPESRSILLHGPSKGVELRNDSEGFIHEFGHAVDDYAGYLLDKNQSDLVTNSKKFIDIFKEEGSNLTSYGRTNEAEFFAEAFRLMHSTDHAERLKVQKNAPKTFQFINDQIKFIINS
Vc quorum ag-1 = inducers of Vibrio cholerae quorum light production without autoinducers, primary screen, BH1578 luxS cqsA deficient, single point; V. cholerae BH1578 lux reporter, luminescence, 6 h; activation, % at 18.7 µM; 350,000 tested, 0.16% active; AID 588436, 2011; in the data active = activation mostly above about 9.7%, no sharp cut-off; inconclusive = no clear call, values can overlap the other calls; inactive = mostly below about 3.7%
BoNT-F LC inh = BoNT/F light chain protease inhibitors, primary screen, biochemical, flow cytometry, MLPCN library. Botulinum neurotoxin type F light chain protease (Clostridium botulinum). Multiplex microsphere protease cleavage assay. inhibition, % at 10 µM. 360,000 tested, 0.22% active; in the data active = inhibition above about 35%, passing the limit was not always enough; inconclusive = no clear call, values can overlap the other calls; note: plate controls were buffer without enzyme for full effect and enzyme alone for no effect
Autofluor counter = compound fluorescence in toxin protease inhibitor counterscreen; compound autofluorescence counterscreen, microsphere flow cytometry; stronger effect = higher value; fluorescence intensity (no concentration beside the values); 360,000 tested, 3.1% active; in the data active = fluorescence intensity above about 16000; inconclusive = no clear call, values can overlap the other calls
Vc quorum ag-2 = V. cholerae lux activation without autoinducers – BH1578 luxS cqsA deficient, cherry-pick, plate reader, dose response | shares compounds with Vc quorum ag-1 | V. cholerae BH1578 lux reporter, luminescence, 6 h | activation, % at 50 µM | 620 tested, under 10 active | AID 602243, 2012
BoNT-A LC CP1 = BoNT/A light chain protease inhibitors, confirmation, biochemical, flow cytometry, cherry pick 1. 720 tested, 3% active. shares compounds with BoNT-F LC inh. inhibition, % at 10 µM. AID 602139, 2011. multiplex microsphere protease assay; in the data active = inhibition above about 32%
BoNTF LC inh 1 = BoNT/F light chain protease inhibitors, confirmation, biochemical, flow cytometry, cherry pick 1 | AID 602140, 2011 | 720 tested, under 10 active | inhibition, % at 10 µM | shares compounds with BoNT-F LC inh | multiplex microsphere protease cleavage assay
Anthrax LF CP1 = Bacillus anthracis LF protease inhibitors, confirmation, biochemical, multiplex microsphere, cherry pick 1. 720 tested, under 10 active. multiplex microsphere protease cleavage assay. shares compounds with BoNT-F LC inh. AID 602142, 2011. inhibition, % at 10 µM
Starred values were filed as active, the others as inactive. Unless noted, the rule behind the calls is not given here.

What do the screens show for `c1csc(-c2nc3nc4ccccc4nc3n2Cc2ccc3c(c2)OCO3)c1`?
BoNT-A LC inh2: 51*; Anthrax LF prot: 34*; Vc quorum ag-1: inactive; BoNT-F LC inh: 25; Autofluor counter: 2888; BoNT-A LC CP1: 8; BoNTF LC inh 1: -8; Anthrax LF CP1: 4

Results for CC(=O)Nc1cc(-c2cccc(C(=O)N(C)C)c2)cn2c(-c3ccc(C(C)=O)cc3)cnc12 ?
BoNT-A LC inh2: 0; Anthrax LF prot: 0; Vc quorum ag-1: inactive; BoNT-F LC inh: 8; Autofluor counter: 3912

Results for O=C(Nc1ccccc1C(=O)O)c1cc(S(=O)(=O)Nc2cccc(F)c2)ccc1Cl ?
BoNT-A LC inh2: -2; BJeLR lethal: -8; Anthrax LF prot: 2; Vc quorum ag-1: 0; BoNT-F LC inh: inconclusive; Autofluor counter: 4123; BoNT-A LC CP1: 0; BoNTF LC inh 1: -3; Anthrax LF CP1: 5

What do the screens show for `COc1ccc(C(CNC(=O)c2ccc(-c3cccc(C(F)(F)F)c3)o2)N2CCOCC2)cc1` (configuration not stated)?
BoNT-A LC inh2: 8; BJeLR lethal: 23; Anthrax LF prot: 1; Vc quorum ag-1: 14; BoNT-F LC inh: 28; Autofluor counter: inconclusive; Vc quorum ag-2: 0

What do the screens show for `Cc1ccccc1NC(=O)Cc1nc(COC(=O)c2ccccn2)cs1`?
BoNT-A LC inh2: 3; BJeLR lethal: 2; Anthrax LF prot: -5; Vc quorum ag-1: 14; BoNT-F LC inh: -4; Autofluor counter: 5983; Vc quorum ag-2: 0

Results for COc1ccc(CCNC(=O)CCCc2ccccc2)cc1OC ?
BoNT-A LC inh2: 2; BJeLR lethal: -11; Anthrax LF prot: 10; Vc quorum ag-1: inactive; BoNT-F LC inh: 35*; Autofluor counter: 3365; BoNT-A LC CP1: 0; BoNTF LC inh 1: -5; Anthrax LF CP1: 2

What do the screens show for `Cc1cc(C)n2nc(C(=O)Nc3c(C)nn(Cc4ccc(F)cc4)c3C)cc2n1`?
BoNT-A LC inh2: -1; BJeLR lethal: 1; Anthrax LF prot: -3; Vc quorum ag-1: 0; BoNT-F LC inh: 4; Autofluor counter: 4003; BoNT-A LC CP1: -2; BoNTF LC inh 1: 2; Anthrax LF CP1: 1

What do the screens show for `OCCc1ccc(NCCc2cccs2)cc1`?
BoNT-A LC inh2: 0; Anthrax LF prot: -6; BoNT-F LC inh: 5; Autofluor counter: 5176

Results for CC(=O)c1ccc(-c2ccc(C(=O)NC3CC(C)(C)NC(C)(C)C3)o2)cc1 ?
BoNT-A LC inh2: 2; BJeLR lethal: -4; Anthrax LF prot: -1; Vc quorum ag-1: -1; BoNT-F LC inh: 36*; Autofluor counter: inconclusive; BoNT-A LC CP1: 1; BoNTF LC inh 1: -9; Anthrax LF CP1: 2

What do the screens show for `CCOC(=O)c1cnn(CCOC(=O)C(C)(C)C)c1NC(=O)C(C)(C)C`?
BoNT-A LC inh2: 36*; BJeLR lethal: -2; Anthrax LF prot: -25; Vc quorum ag-1: 0; BoNT-F LC inh: 43*; Autofluor counter: 9307; BoNT-A LC CP1: 0; BoNTF LC inh 1: -2; Anthrax LF CP1: -3

What do the screens show for `CC(C)(C)NC(=O)c1ccc2c(c1)N(CC(=O)N1CCCCC1)C(=O)C(C)(C)O2`?
BoNT-A LC inh2: -3; BJeLR lethal: -7; Anthrax LF prot: -4; Vc quorum ag-1: inactive; BoNT-F LC inh: -4; Autofluor counter: 6777

What do the screens show for `Cc1ccc(C(=O)OCC(=O)NCCNC(=O)COC(=O)c2ccc(C)s2)s1`?
BoNT-A LC inh2: -2; BJeLR lethal: -13; Anthrax LF prot: -1; Vc quorum ag-1: 12; BoNT-F LC inh: -7; Autofluor counter: 6204; Vc quorum ag-2: 0

What do the screens show for `COc1cccc(C(=O)NCc2ccc3c(c2)OCO3)c1`?
BoNT-A LC inh2: -2; BJeLR lethal: -2; Anthrax LF prot: 4; Vc quorum ag-1: inactive; BoNT-F LC inh: 36*; Autofluor counter: 3829; BoNT-A LC CP1: 0; BoNTF LC inh 1: -4; Anthrax LF CP1: 0

How did O=C(Nc1ccc(Cl)c(Cl)c1)Nc1ccccc1C(=O)O do in these assays?
BoNT-A LC inh2: 0; BJeLR lethal: 19; Anthrax LF prot: -1; Vc quorum ag-1: 13; BoNT-F LC inh: 0; Autofluor counter: 2134; Vc quorum ag-2: 0

What do the screens show for `CCN1CCCC1CNC(=O)c1cc(OC)c(OC)c(OC)c1` (configuration not stated)?
BoNT-A LC inh2: 1; BJeLR lethal: 1; Anthrax LF prot: 0; Vc quorum ag-1: 3; BoNT-F LC inh: 11; Autofluor counter: 2510; Vc quorum ag-2: 1

Results for COC(CNC(=O)c1ccc2nc(-c3cccs3)c(-c3cccs3)nc2c1)OC ?
BoNT-A LC inh2: 44*; BJeLR lethal: 5; Anthrax LF prot: 25; Vc quorum ag-1: 0; BoNT-F LC inh: 26; Autofluor counter: 8849; BoNT-A LC CP1: 21; BoNTF LC inh 1: 2; Anthrax LF CP1: 8

Results for CC(OC(=O)Cn1cnc2c1c(=O)n(C)c(=O)n2C)C(=O)c1ccccc1 (configuration not stated) ?
BoNT-A LC inh2: 4; BJeLR lethal: -1; Anthrax LF prot: -2; Vc quorum ag-1: 14; BoNT-F LC inh: 3; Autofluor counter: 5653; Vc quorum ag-2: 1

Results for COC(=O)c1cc(C(=O)OCC(=O)c2ccc3c(c2)NC(=O)CO3)cc([N+](=O)[O-])c1 ?
BoNT-A LC inh2: 4; Anthrax LF prot: -2; Vc quorum ag-1: 14; BoNT-F LC inh: 3; Autofluor counter: 4326; Vc quorum ag-2: 10

Results for Cc1ccc(C(=O)Nc2ccccc2C(=O)O)cc1S(=O)(=O)Nc1ccccc1 ?
BJeLR lethal: -4; Vc quorum ag-1: 0; BoNT-A LC CP1: 0; BoNTF LC inh 1: -2; Anthrax LF CP1: -5

Source: PubChem BioAssay (several laboratories)
